Rows were chosen to be rich in hits. Some 12% of all compounds tested hit in one or more screens of this group.
Sfp inh: qHTS Assay for Inhibitors of Bacillus subtilis Sfp phosphopantetheinyl transferase (PPTase); 4'-phosphopantetheinyl transferase ffp (Bacillus subtilis), Q9F4F7; 3.5% of 310,000 active; Biochemical Sfp PPTase activity, qHTS; Potency, µM, hits mostly inhibitors;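 also: the enzyme is Sfp with the accession as filed and its product quenches rhodamine fluorescence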
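Fluorescence-quenching assay: 15 nM Sfp-PPTase preincubated 15 min at room temperature with compound, then 5 uM rhodamine-CoA and 12.5 uM BHQ-2-labelled YbbR peptide added. Fluorescence (ex 525/em 598 nm) read at start and after 30 min; difference gives rate.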
PLK1 PBD inh: qHTS for Inhibitors of PLK1-PDB (polo-like kinase 1 - polo-box domain): Primary Screen; Plk1 PBD binding of FITC phosphopeptide, fluorescence polarization; Potency, µM, hits mostly inhibitors; 2.8% of 360,000 active; AID 720504, 2013; also: series mostly up to about 57 µM; nearly all actives have a fitted effect of over 65% in size
BAZ2B block: qHTS Assay for Inhibitors of BAZ2B | AlphaScreen BAZ2B-H3K14Ac peptide displacement | Bromodomain adjacent to zinc finger domain protein 2B (Homo sapiens), Q9UIF8 | AID 504333, 2011 | Potency, µM (titrated, usually from 114 µM), usual class: inhibitors | 4.4% of 360,000 active; also: nearly all actives have a fitted effect of over 60% in size
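AlphaScreen displacement of biotin-H3(5-23)K14Ac peptide (50 nM final) from BAZ2B (50 nM final) in PBS pH 7.4, 0.01% Tween-20; complex preformed 30 min RT, then compounds (top 110 uM) 30 min RT, beads 20 min dark.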
HP1b chromo inh: HTS for Inhibitors of HP1-beta Chromodomain Interactions with Methylated Histone Tails; Chromobox protein homolog 1 (Homo sapiens), P83916; Potency, µM (doses to about 114 µM), most hits filed as inhibitors; AlphaScreen HP1-beta / biotin-H3K9me3 peptide binding; 0.56% of 390,000 active; also: nearly all actives have a fitted effect of over 70% in size
Target sequence (P83916 whole entry, looked up): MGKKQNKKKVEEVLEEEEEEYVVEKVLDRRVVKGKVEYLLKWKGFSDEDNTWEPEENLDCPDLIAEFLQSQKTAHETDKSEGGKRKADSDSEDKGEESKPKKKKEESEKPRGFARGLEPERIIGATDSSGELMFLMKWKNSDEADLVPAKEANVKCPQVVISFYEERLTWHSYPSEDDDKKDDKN
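HP1-beta protein (50 nM final) preincubated 30 min at room temperature with biotinylated H3(1-18)K9me3 peptide (50 nM) in PBS pH 7.4, 0.01% Tween-20, then compound added for 30 min. AlphaScreen streptavidin donor/nickel chelate acceptor beads (10 ug/mL final), 30 min dark, luminescence read.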
G9a block: qHTS Assay for Inhibitors of Histone Lysine Methyltransferase G9a | Histone-lysine N-methyltransferase EHMT2 (Homo sapiens), Q96KQ7 | G9a H3K9 monomethylation, AlphaScreen, 2 h | Potency, µM (series often up to 102 µM), actives largely listed as inhibitors | 8.8% of 350,000 active | AID 504332, 2011; also: nearly all actives have a fitted effect of over 75% in size
Target sequence (Q96KQ7 913-1193 limits assumed): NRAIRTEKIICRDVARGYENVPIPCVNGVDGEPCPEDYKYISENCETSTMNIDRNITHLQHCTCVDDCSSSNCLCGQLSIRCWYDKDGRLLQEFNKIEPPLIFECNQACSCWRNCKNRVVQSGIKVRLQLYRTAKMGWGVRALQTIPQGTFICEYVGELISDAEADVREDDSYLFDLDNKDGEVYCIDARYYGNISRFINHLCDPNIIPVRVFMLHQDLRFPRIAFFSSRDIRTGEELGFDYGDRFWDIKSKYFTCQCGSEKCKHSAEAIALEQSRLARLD
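Enzyme 20 nM + cpd, 15 min RT; add b-H3K9 pep 500 nM / SAM 20 uM; 2 h RT; anti-H3K9me1 Ab 0.5 ug/mL + SA donor / anti-rabbit acceptor beads 20 ug/mL each, 10 min; AlphaScreen read.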
JMJD2A Tudor: qHTS Assay for Inhibitors of JMJD2A-Tudor Domain; AID 504339, 2011; Lysine-specific demethylase 4A (Homo sapiens), O75164; AlphaScreen JMJD2A-Tudor / H3K4me3 peptide binding; 4.4% of 390,000 active; Potency, µM (series often up to 114 µM), most hits filed as inhibitors; also: nearly all actives have a fitted effect of over 50% in size
Large screens that a line does not name were inactive. Calls follow the shape of the dose curve; as a rule, active = well fitted curve in the direction sought with a large enough effect; inconclusive = small, poorly fitted or top-dose-only effect, or another doubt; inactive = no such curve, though single readings can be large; an effect the other way counts as inactive or inconclusive.

Fc1ccc(N2CCN(C3=Nc4cccc5cccc3c45)CC2)cc1	BAZ2B block 35.5µM, HP1b chromo inh inconclusive, G9a block 39.8µM, JMJD2A Tudor 25.1µM
CC(C)NC(=O)CCSc1nc(-c2ccc3c(c2)OCO3)cc(C(F)(F)F)n1	none (no result: Sfp inh, PLK1 PBD inh)
Cc1ccc(CN(C(=O)c2ccc(OCC(C)C)cc2)c2ccccn2)o1	none (no result: Sfp inh, PLK1 PBD inh)
COc1ccc(-c2csc(Nc3ccc(S(N)(=O)=O)cc3)n2)cc1	Sfp inh inconclusive, PLK1 PBD inh inconclusive, BAZ2B block 50µM
O=C(c1ccc2c3c(cccc13)CC2)C1CCCN(Cc2ccncc2)C1 (stereo unspecified)	BAZ2B block inconclusive, G9a block inconclusive, JMJD2A Tudor 56µM
Cc1ccc(Nc2nc(N3CCOCC3)c3ccccc3n2)cc1	G9a block inconclusive
COc1ccc(-c2nn3c(=O)cc(CN4CCN(C(=O)Nc5ccc(C)c(Cl)c5)CC4)nc3s2)cc1	none (no result: Sfp inh, PLK1 PBD inh)
Cc1ccc(-c2nnn(CC(=O)N(Cc3ccco3)C(C(=O)NC(C)(C)C)c3ccc(C)o3)n2)o1 (stereo unspecified)	JMJD2A Tudor inconclusive
c1ccc(OCCCCN2CCOCC2)cc1	none
O=C(/C=C/c1ccccn1)c1cc(Br)ccc1O	Sfp inh inconclusive, PLK1 PBD inh 10.6µM, G9a block inconclusive
COc1ccc(NS(=O)(=O)c2cccc(C(=O)NNC(=O)c3ccc(=O)[nH]c3)c2)cc1	none (no result: Sfp inh)
Cc1ccc(OCCCCNC2CCCCC2)c(C)c1	BAZ2B block 79µM, G9a block 14µM, JMJD2A Tudor 28µM
O=C(CS(=O)(=O)Cc1ccccc1)Nc1nnc(C2CCCCC2)s1	G9a block 56µM
CCc1nnc(NC(=O)CSc2nnc(Cc3cc(=O)[nH]c(=O)[nH]3)n2-c2cccc(OC)c2)s1	none (no result: BAZ2B block)
O=C(CCN1CCC2CCC(C2)C1)c1ccc(F)cc1 (stereo unspecified)	PLK1 PBD inh 8.44µM (no result: Sfp inh, BAZ2B block, G9a block)
COc1ccc(NC(=O)C2CCN(S(C)(=O)=O)CC2)c(OC)c1	G9a block 89µM
COc1ccc(NC(=O)CSc2nnc(NC(=O)Nc3ccc(OC)cc3)s2)cc1	G9a block inconclusive (no result: Sfp inh, PLK1 PBD inh)
O=C(O)c1ccc(-n2c(-c3ccccc3)n[nH]c2=S)cc1	Sfp inh 79.4µM, G9a block inconclusive, JMJD2A Tudor 28.2µM
COc1cc2[nH]c(=S)nc(NCc3ccccc3)c2cc1OC	G9a block inconclusive
COC(=O)C1=C(C(=O)OC)C(c2cc(Br)ccc2O)c2sc(=O)[nH]c2S1 (stereo unspecified)	Sfp inh 20µM, PLK1 PBD inh 3µM, BAZ2B block inconclusive, G9a block 3.2µM
Cn1c(SCc2ccc(Br)cc2)nnc1-c1ccccn1	BAZ2B block 79µM, G9a block inconclusive
O=S(=O)(Nc1ccccc1N1CCCCC1)c1ccc(Cl)s1	PLK1 PBD inh 3µM, HP1b chromo inh inconclusive, JMJD2A Tudor inconclusive
O=S(=O)(c1ccccc1)c1nc(-c2ccco2)oc1Nc1ccccc1	BAZ2B block inconclusive, G9a block 7.94µM
C=CCNC(=S)NNc1nc2sc3c(c2c(=O)[nH]1)CC(C)(C)OC3	Sfp inh 7.08µM (no result: G9a block)
Clc1ccc(Cn2cc3c(n2)-c2cc4ccccc4n2C3)cc1	none (no result: Sfp inh, PLK1 PBD inh, BAZ2B block, G9a block)
FC(F)(F)c1cnc(Sc2nnc(-c3cccs3)n2CC2CCCO2)c(Cl)c1 (stereo unspecified)	none
CCCCn1cc[n+](C)c1	none (no result: PLK1 PBD inh, BAZ2B block, HP1b chromo inh, G9a block, JMJD2A Tudor)
COc1cccc(/C=N/n2c(-c3n[nH]c4c3CCC4)n[nH]c2=S)c1O	Sfp inh 25µM, PLK1 PBD inh inconclusive, HP1b chromo inh inconclusive, G9a block 1.4µM, JMJD2A Tudor 7.9µM
Cc1ccc(Cl)cc1NC(=O)Nc1cccs1	Sfp inh 50.1µM, G9a block inconclusive
Cc1ccc(-n2c(SCC(N)=O)nnc2-c2ccc(S(=O)(=O)N3CCCCC3)cc2)c(C)c1	G9a block 40µM, JMJD2A Tudor inconclusive
N#C/C(=C\C=C\c1ccccc1[N+](=O)[O-])c1nc(-c2ccc3c(c2)OCO3)cs1	none
C#CCNc1c2c(nc3nnnn13)CCCC2	none
O=C(CSc1nnc(C2CC2)n1Cc1ccccc1)c1ccc(S(=O)(=O)N2CCOCC2)cc1	Sfp inh 13µM, G9a block 3.2µM
CCOc1ccc(/C=C2\SC(=S)N(NS(=O)(=O)c3ccc(C)cc3)C2=O)cc1OC	PLK1 PBD inh inconclusive, BAZ2B block inconclusive, G9a block inconclusive, JMJD2A Tudor inconclusive
COCCCNC(=O)CC(c1cc(OC)c(OC)c(OC)c1)N1Cc2ccccc2C1=O (stereo unspecified)	none (no result: Sfp inh, PLK1 PBD inh)
O=C(Nc1ccc2nc3n(c(=O)c2c1)CCCCC3)C(=O)Nc1ccccc1F	none (no result: Sfp inh, PLK1 PBD inh)
COc1ccccc1-c1c(C)nn2c(N3CCN(c4ccccc4OC)CC3)cc(C)nc12	PLK1 PBD inh 21µM, G9a block inconclusive, JMJD2A Tudor inconclusive
C/C=C\C=C/C(=O)Nc1cccc(C2=NOC3(C2)C[C@@H](C(N)=O)N(C(=O)CCCCC)C3)c1 (stereo partly specified)	Sfp inh 25µM, PLK1 PBD inh inconclusive, HP1b chromo inh inconclusive, JMJD2A Tudor 79µM

Screening results: PubChem BioAssay, National Center for Advancing Translational Sciences (NCATS)
